{"source": "PubChem BioAssay AID504329", "about": "(Southern Research Specialized Biocontainment Screening …, 2011)", "note": "Several values for one entry are separate records, joined by “and”; a condition that tells them apart may be missing. Identical values can stand only once. Out of some 340,000 compounds screened, about 1,000 (0.29%) were called active. Only a sample is shown. Measured potencies and affinities stand elsewhere. Values without a mark were called inactive. No stated cut-off is given here; in the data, inconclusive means inhibition above about 27% without an active follow-up result; inactive means below that.", "data": [{"assay": "H1N1 influenza NS1A inhibitors, functional cell based assay (AID 504329)", "conditions": "percent inhibition, at 12.5 µM, stronger effect = higher value", "values": [{"smiles": "COC(=O)c1cc(C(=O)OCC(=O)NC2CCS(=O)(=O)C2)cc([N+](=O)[O-])c1", "note": "(stereo not drawn)", "inhibition": "6.69%"}, {"smiles": "O=C(CCC1CCCN(C(=O)c2ccoc2)C1)NCc1ccccc1F", "note": "(stereo not drawn)", "inhibition": "-1.5%"}, {"smiles": "COc1ccccc1NC(=O)Nc1nc(CC(=O)Nc2ccc(F)cc2)cs1", "inhibition": "-9.19%"}, {"smiles": "COc1ccccc1NC(=O)Nc1nc(CC(=O)Nc2ccc(OC)c(OC)c2)cs1", "inhibition": "-0.35%"}, {"smiles": "O=C(Cn1nnc(-c2ccccc2F)n1)Nc1ccc2c(c1)OCCO2", "inhibition": "-0.7%"}, {"smiles": "C[C@H](NC(=O)c1nc[nH]c1C(=O)N1CCc2ccccc2C1)c1ccccc1", "inhibition": "-11.5%"}, {"smiles": "COc1ccc(C(=O)N/N=C/c2ccc3cccc(O)c3n2)cc1", "inhibition": "-2.2%"}, {"smiles": "CCOc1ccccc1C=NNC(=O)c1cccc2ccccc12", "inhibition": "-22.3%"}, {"smiles": "CCOc1ccc(C(=O)Nc2cccc3cccnc23)cc1", "inhibition": "-4.15%"}, {"smiles": "COc1ccc(C(=O)N/N=C/c2cccnc2)cc1", "inhibition": "-5.94%"}, {"smiles": "O=C(COc1ccc(Cl)cc1)N/N=C/c1cccc2cccnc12", "inhibition": "2.4%"}, {"smiles": "O=C(N/N=C/c1cccc2cccnc12)c1ccccc1O", "inhibition": "0.6%"}, {"smiles": "CCN(CC)CCNC(=O)/C(=C/c1cn(C)c2ccccc12)NC(=O)c1ccc(OC)c(OC)c1", "inhibition": "-22.9%"}, {"smiles": "COC(=O)Cc1[nH]nc2c1C(c1cccc(OC)c1OC)C(C#N)=C(N)O2", "note": "(stereo not drawn)", "inhibition": "-3.61%"}, {"smiles": "CN(c1ccccc1)S(=O)(=O)CS(=O)(=O)N(C)c1ccccc1", "inhibition": "-0.79%"}, {"smiles": "COc1ccccc1CNC(=O)CCCn1nc(C)n2ccnc2c1=O", "inhibition": "-0.77%"}, {"smiles": "CCCOc1ccc(N2CC(C(=O)Nc3ccc(N4CCOCC4)cc3)CC2=O)cc1", "note": "(stereo not drawn)", "inhibition": "-0.783%"}, {"smiles": "CCCC(C)C(=O)Nc1cccc(NC(C)=O)c1", "note": "(stereo not drawn)", "inhibition": "-2.06%"}, {"smiles": "COc1ccccc1CNC(=O)COC(=O)c1cccc(-n2cnnn2)c1", "inhibition": "-6.66%"}, {"smiles": "Cc1ccc(NC(=O)C2CCCN2C(=O)OCc2ccccc2)c(O)c1", "note": "(stereo not drawn)", "inhibition": "0.49%"}, {"smiles": "COc1cc(/C=C2\\SC(c3ccc(C)cc3)=NC2=O)cc(OC)c1O", "inhibition": "17.9%"}, {"smiles": "COc1cc(/C=C2\\SC(N)=NC2=O)cc(Cl)c1O", "inhibition": "4.85%"}, {"smiles": "O=C(CCN1C(=O)c2ccccc2C1=O)NCc1ccccc1", "inhibition": "5.94%"}, {"smiles": "CCN(CC)c1ccccc1", "inhibition": "-3.57%"}, {"smiles": "CCN(CC)c1ccc(NC(=O)Nc2ccc(C(C)=O)cc2)cc1", "inhibition": "7.64%"}, {"smiles": "CCN(CC)c1ccc(C(=S)NCc2ccccc2)cc1", "inhibition": "-0.32%"}, {"smiles": "CCN(CC)c1ccc(SS(=O)(=O)O)cc1", "inhibition": "-7.03% and 0.65%"}, {"smiles": "CCN(CC)c1ccc(/C=C2\\C(=O)c3ccc(C(=O)O)cc3C2=O)cc1", "inhibition": "20.7%"}, {"smiles": "CCN(CC)c1ccc(C(=O)O)cc1", "inhibition": "15.6%"}, {"smiles": "COC(=O)C1=C(C)N(CCCC(=O)O)C(=O)NC1c1ccccc1OS(=O)(=O)c1ccc([N+](=O)[O-])cc1", "note": "(stereo not drawn)", "inhibition": "13.1%"}, {"smiles": "Cc1cc(C)cc(NC(=O)COC(=O)CCc2ccc(S(=O)(=O)N3CCOCC3)cc2)c1", "inhibition": "3.45%"}, {"smiles": "Cc1cccc2cc(C#N)c(SCC(=O)Nc3ccccc3N3CCOCC3)nc12", "inhibition": "-15.7%"}, {"smiles": "Cc1ccc([N+](=O)[O-])cc1S(=O)(=O)Nc1ccc(-c2ccc(N3CCOCC3)nn2)cc1", "inhibition": "-3.07%"}, {"smiles": "COC(CNC(=O)c1coc2nc3ccccc3nc12)OC", "inhibition": "17%"}, {"smiles": "COCCCNC(=O)c1ccc2c3c(onc13)-c1ccccc1C2=O", "inhibition": "17.2%"}, {"smiles": "CCOC(=O)N1CCN(C(=O)c2cn(CC)c3ccc(S(=O)(=O)N4CCC(C)CC4)cc3c2=O)CC1", "inhibition": "-9.88%"}, {"smiles": "CCOc1ccc(C(=O)N/N=C(\\c2ccccc2)c2ccccn2)cc1", "inhibition": "-0.16%"}, {"smiles": "C/C(CC(=O)Nc1ccccn1)=N\\NC(=O)c1cnccn1", "inhibition": "-7.52%"}, {"smiles": "O=C(NN=C(c1ccccc1)c1ccccn1)c1ccccc1", "inhibition": "-14.3%"}, {"smiles": "CCc1ccc(NC(=S)N(Cc2ccccc2)Cc2ccccn2)cc1", "inhibition": "11.1%"}, {"smiles": "O=C(CCc1nnc(COc2ccccc2)o1)NCCc1cccs1", "inhibition": "-7.18%"}, {"smiles": "FC(F)(F)c1ccc(Cl)c(-n2c(-c3cc(C4CC4)[nH]n3)n[nH]c2=S)c1", "inhibition": "8.02%"}, {"smiles": "CC(CC(=O)OCC(=O)NC1CCS(=O)(=O)C1)c1ccccc1", "note": "(stereo not drawn)", "inhibition": "4%"}, {"smiles": "CC(=O)N(Cc1cccs1)Cc1cc2ccc(C)c(C)c2nc1Cl", "inhibition": "-4.22%"}, {"smiles": "Cc1ccc2oc(Nc3nc(C)cc(C)n3)nc2c1", "inhibition": "-7.76%"}, {"smiles": "Cc1cc(C)nc(Nc2nc3ccccc3o2)n1", "inhibition": "-16.8%"}, {"smiles": "Cc1nc(Nc2nc3ccccc3o2)nc(C)c1C", "inhibition": "5%"}, {"smiles": "Cc1ccc2oc(Nc3nc(C)c(C)c(C)n3)nc2c1", "inhibition": "-16.7%"}, {"smiles": "CCCSc1nc2cc(C)c(C)cc2n1CC(C)O", "note": "(stereo not drawn)", "inhibition": "-12.9%"}, {"smiles": "Cc1ccc(C(=O)Nc2cccc(C(F)(F)F)c2)cc1NC(=O)c1c[nH]c2cc(C(F)(F)F)ccc2c1=O", "inhibition": "-5.49%"}, {"smiles": "CC(C)N(C(=O)CN1C(=O)NC2(CCCCCC2)C1=O)C(C)C", "inhibition": "-2.18%"}, {"smiles": "Cc1cccc(C)c1NC(=O)c1sccc1SCC#N", "inhibition": "-4.84%"}, {"smiles": "CC[n+]1c(-c2ccccc2)c2cc(N)ccc2c2ccc(N)cc21", "inhibition": "7.81%"}, {"smiles": "C[n+]1c2cc(N)ccc2cc2ccc(N)cc21", "inhibition": "-0.44% and -3.15%"}, {"smiles": "Cc1ccc2c(c1)c1c3n2CCN(C(=O)CN2CCN(C)CC2)C3CCC1", "note": "(stereo not drawn)", "inhibition": "7.29%"}, {"smiles": "Cc1ccc2c(c1)c1c3n2CCN(C(=O)CCl)C3CCC1", "note": "(stereo not drawn)", "inhibition": "1.19%"}, {"smiles": "COc1ccc(Nc2nc(N)nc(CSC(=S)N3CCN(C)CC3)n2)cc1", "inhibition": "-7.34%"}, {"smiles": "CN(C)c1cccc2cccc(N(C)C)c12", "inhibition": "11.8%"}, {"smiles": "CN(C)c1ccc(C2Nc3cccc4cccc(c34)N2)cc1", "inhibition": "1.96%"}, {"smiles": "Cc1ccc(N=Nc2ccc(O)cc2)c(Br)c1", "inhibition": "10.2%"}, {"smiles": "CN(C)c1ccc(N=Nc2ccc(S(N)(=O)=O)cc2)cc1", "inhibition": "12.4%"}, {"smiles": "Cc1ccc(S(=O)(=O)NCCSc2ncccn2)cc1", "inhibition": "2.89%"}, {"smiles": "C=CCNC(=S)/C(=C(/[O-])c1ccc([N+](=O)[O-])cc1)[n+]1ccccc1", "inhibition": "-7.17%"}, {"smiles": "COc1ccc(C(=O)COC(=O)CCn2nnc(-c3cccc(O)c3OC)n2)cc1", "inhibition": "-2.1%"}, {"smiles": "CC1CCN(C2=C(NS(=O)(=O)c3ccc(Cl)cc3)C(=O)c3ccccc3C2=O)CC1", "inhibition": "-3.44%"}, {"smiles": "CN1CCN(C2=C(NS(=O)(=O)c3ccccc3)C(=O)c3ccccc3C2=O)CC1", "inhibition": "-2.49%"}, {"smiles": "CC1CCCN(C2=C(NS(=O)(=O)c3ccc(Br)cc3)C(=O)c3ccccc3C2=O)C1", "note": "(stereo not drawn)", "inhibition": "27.1%"}, {"smiles": "NC(=O)C1CCN(C2=C(NS(=O)(=O)c3ccccc3)C(=O)c3ccccc3C2=O)CC1", "inhibition": "24.5%"}, {"smiles": "CC(=O)Nc1ccc(S(=O)(=O)NC2=C(N3CCN(c4ccc(F)cc4)CC3)C(=O)c3ccccc3C2=O)cc1", "inhibition": "27.2%"}, {"smiles": "CN(C(=O)c1cccs1)c1ccc(OCC(=O)N2CCC(C(N)=O)CC2)cc1", "inhibition": "-3.1%"}, {"smiles": "CCOC(=O)/C(C#N)=C1\\C(=O)N(Cc2ccccc2)c2ccccc21", "inhibition": "13.1%"}, {"smiles": "CCOC(=O)C(C#N)=C1CCN(Cc2ccccc2)CC1", "inhibition": "-28.1%"}, {"smiles": "O=C(N/N=C/c1cn(-c2ccccc2)nc1-c1cccnc1)c1ccccc1", "inhibition": "-7.1%"}, {"smiles": "O=C(c1ccc2ccccc2n1)N1CCN(c2ccccc2)CC1", "inhibition": "-4.44%"}, {"smiles": "CC(=O)c1ccc(Nc2c([N+](=O)[O-])ccc3nonc23)cc1", "inhibition": "6.86%"}, {"smiles": "COc1ccc(NC2=NC3(CCCCC3)N=C(N)N2)cc1", "inhibition": "-15.4%"}, {"smiles": "COc1ccc(Nc2ccc3c(c2)=NC2(CCCCC2)[N+]=3[O-])cc1", "inhibition": "26.2%"}, {"smiles": "Cc1ccc(NC(=O)c2ccc(Nc3c([N+](=O)[O-])cc([N+](=O)[O-])cc3[N+](=O)[O-])cc2)cc1", "inhibition": "2.68%"}, {"smiles": "COC(=O)C1=C(c2cccc(OC)c2OC)C[C@@H]2CC[C@H]1N2C(=O)NCCS(C)=O", "note": "(stereo partly drawn)", "inhibition": "-8.82%"}, {"smiles": "CC1Cc2ccccc2N1C(=O)COC(=O)c1ccc(Cl)c(S(=O)(=O)N2CCOCC2)c1", "note": "(stereo not drawn)", "inhibition": "9.33%"}, {"smiles": "COC(=O)c1nnn(-c2cccc(Cl)c2)c1C(=O)OC", "inhibition": "-5.37%"}, {"smiles": "O=C(CN(Cc1ccc(F)cc1)C(=O)CCC(=O)Nc1nccs1)NCC1CCCO1", "note": "(stereo not drawn)", "inhibition": "-15.5%"}, {"smiles": "O=C(Nc1cccc(-n2cnnn2)c1)c1ccc(C(F)(F)F)cc1", "inhibition": "-1.71%"}, {"smiles": "Cc1ccc(S(=O)(=O)c2nc(N3CCOCC3)sc2Cl)cc1", "inhibition": "-3.55%"}, {"smiles": "CC1=NN(c2ccccc2)C(=O)C1N=Nc1ccccc1", "note": "(stereo not drawn)", "inhibition": "-6.95%"}, {"smiles": "CC1=NN(c2ccccc2)C(=O)C1N=Nc1ccc(S(N)(=O)=O)cc1", "note": "(stereo not drawn)", "inhibition": "1.05%"}, {"smiles": "CC(=O)Nc1ccc(N2N=C(C)C(N=Nc3ccccc3)C2=O)cc1", "note": "(stereo not drawn)", "inhibition": "22.2%"}, {"smiles": "CC1=NN(c2ccccc2)C(=O)C1N=Nc1cccc(O)c1", "note": "(stereo not drawn)", "inhibition": "0.04%"}, {"smiles": "COc1ccc(N2CCN(c3nc4c(C)cccn4c(=O)c3C=C(C#N)C#N)CC2)cc1", "inhibition": "-22.9%"}, {"smiles": "O=C(NNC(=O)c1cccs1)c1ccncc1", "inhibition": "-2.62%"}, {"smiles": "COc1ccc([C@H]2CC(=O)C=C(c3cccc4c3sc3ccccc34)C2)cc1OC", "inhibition": "7.03%"}, {"smiles": "Nc1nc(NC(=O)c2ccccc2)nn1-c1ccccc1", "inhibition": "-6.76%"}, {"smiles": "Nc1nc(NC(=O)c2ccco2)nn1-c1ccccc1", "inhibition": "5.18%"}]}]}
